According to PubChem BioAssay AID1159580 (chemical genetic matrix, 2015):
Values joined by “and” are separate entries in the source; they are usually repeats but may differ in a detail not shown here. Equal values may be shown once. The campaign covered roughly 5,500 compounds. About 2,000 (36%) were called active. Inconclusive results (about 18%) are left out. Cut-off read from the data, not from the text of the source: active = normalized growth mostly below about 0.91 (no sharp cut-off); inconclusive = no clear call, values can overlap the other calls; inactive = mostly above about 0.92. This is one part of the list. Where a structure was tested more than once in an assay, its records may differ in their call.

Experiment: chemical genetic growth profiling, strain panel (AID 1159580);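 note: tested at 20 µM; growth read once vehicle control cultures reached saturation at 30 °C; 1 = growth at the plate median or of vehicle wells; lower values mean less growth of the strain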
Conditions: growth OD

Measured: normalized growth

NCC(O)c1ccc(O)cc1 (stereo not given)
0.727 (active) and 1 (inactive): S. cerevisiae deletion strains, locus YMR263W, strain SAP30, stronger effect = lower value
active: S. cerevisiae deletion strains, locus YOL012C, strain htz1 2.07 [resistant]
inactive: S. cerevisiae deletion strains, locus YKL009W, strain mrt4, stronger effect = lower value 1.01 | S. cerevisiae deletion strains, locus YKL068W, stronger effect = lower value 0.984 | S. cerevisiae deletion strains, locus YKL085W, strain MDH1 (second series), stronger effect = lower value 0.989 | S. cerevisiae deletion strains, locus YKL085W, strain MDH1, stronger effect = lower value 0.989 | S. cerevisiae deletion strains, locus YKL160W, strain elf1, stronger effect = lower value 0.998 | S. cerevisiae deletion strains, locus YKL190W, strain CNB1, stronger effect = lower value 1 | S. cerevisiae deletion strains, locus YKR001C, strain vps1, stronger effect = lower value 0.967 | S. cerevisiae deletion strains, locus YKR026C, strain gcn3, stronger effect = lower value 0.998 | S. cerevisiae deletion strains, locus YKR091W, strain srl3, stronger effect = lower value 0.999 | S. cerevisiae deletion strains, locus YLL001W, strain dnm1, stronger effect = lower value 1 | S. cerevisiae deletion strains, locus YLL026W, stronger effect = lower value 0.99 | S. cerevisiae deletion strains, locus YLL041C, strain sdh2, stronger effect = lower value 1.01 | S. cerevisiae deletion strains, locus YLR027C, strain aat2, stronger effect = lower value 0.993 | S. cerevisiae deletion strains, locus YLR039C, strain RIC1, stronger effect = lower value 1.02 | S. cerevisiae deletion strains, locus YLR058C, strain SHM2, stronger effect = lower value 0.995 | S. cerevisiae deletion strains, locus YLR102C, strain apc9, stronger effect = lower value 0.972 | S. cerevisiae deletion strains, locus YLR113W, strain HOG1, stronger effect = lower value 1.02 | S. cerevisiae deletion strains, locus YLR221C, strain rsa3, stronger effect = lower value 1 | S. cerevisiae deletion strains, locus YLR258W, strain gsy2, stronger effect = lower value 1.01 | S. cerevisiae deletion strains, locus YLR262C, strain YPT6 (second series), stronger effect = lower value 0.983 | S. cerevisiae deletion strains, locus YLR262C, strain YPT6, stronger effect = lower value 1.06 | S. cerevisiae deletion strains, locus YLR268W, strain sec22, stronger effect = lower value 0.922 | S. cerevisiae deletion strains, locus YLR320W, strain mms22, stronger effect = lower value 1.04 | S. cerevisiae deletion strains, locus YLR330W, strain CHS5, stronger effect = lower value 0.996 | S. cerevisiae deletion strains, locus YLR342W, strain FKS1 (second series), stronger effect = lower value 1.03 | S. cerevisiae deletion strains, locus YLR342W, strain FKS1, stronger effect = lower value 0.981 | S. cerevisiae deletion strains, locus YLR357W, strain rsc2, stronger effect = lower value 0.973 | S. cerevisiae deletion strains, locus YLR370C, strain arc18, stronger effect = lower value 1.01 | S. cerevisiae deletion strains, locus YLR371W, strain rom2, stronger effect = lower value 0.981 | S. cerevisiae deletion strains, locus YLR384C, strain iki3, stronger effect = lower value 1 | S. cerevisiae deletion strains, locus YLR418C, strain cdc73, stronger effect = lower value 0.967 | S. cerevisiae deletion strains, locus YML016C, strain PPZ1, stronger effect = lower value 0.998 | S. cerevisiae deletion strains, locus YML032C, strain rad52, stronger effect = lower value 0.962 | S. cerevisiae deletion strains, locus YML120C, strain ndi1, stronger effect = lower value 1.01 | S. cerevisiae deletion strains, locus YML124C, strain tub3, stronger effect = lower value 0.99 | S. cerevisiae deletion strains, locus YMR058W, strain fet3, stronger effect = lower value 1.02 | S. cerevisiae deletion strains, locus YMR078C, strain ctf18, stronger effect = lower value 0.968 | S. cerevisiae deletion strains, locus YMR125W, strain sto1, stronger effect = lower value 0.993 | S. cerevisiae deletion strains, locus YMR129W, stronger effect = lower value 1.01 | S. cerevisiae deletion strains, locus YMR205C, strain PFK2, stronger effect = lower value 0.994 | S. cerevisiae deletion strains, locus YMR223W, strain ubp8, stronger effect = lower value 0.997 | S. cerevisiae deletion strains, locus YMR231W, strain pep5, stronger effect = lower value 0.995 | S. cerevisiae deletion strains, locus YMR307W, strain GAS1, stronger effect = lower value 0.985 | S. cerevisiae deletion strains, locus YNL067W, strain RPL9B, stronger effect = lower value 0.991 | S. cerevisiae deletion strains, locus YNL071W, strain lat1, stronger effect = lower value 1.01 | S. cerevisiae deletion strains, locus YNL128W, strain TEP1, stronger effect = lower value 0.993 | S. cerevisiae deletion strains, locus YNL153C, strain GIM3, stronger effect = lower value 0.991 and 1.02 | S. cerevisiae deletion strains, locus YNL175C, strain NOP13, stronger effect = lower value 1.01 | S. cerevisiae deletion strains, locus YNL183C, strain NPR1, stronger effect = lower value 0.918 | S. cerevisiae deletion strains, locus YNL197C, strain WHI3, stronger effect = lower value 1.04 | S. cerevisiae deletion strains, locus YNL209W, strain ssb2, stronger effect = lower value 1.02 | S. cerevisiae deletion strains, locus YNL224C, strain SQS1, stronger effect = lower value 1.01 | S. cerevisiae deletion strains, locus YNL233W, strain BNI4, stronger effect = lower value 0.977 | S. cerevisiae deletion strains, locus YNL248C, strain rpa49, stronger effect = lower value 1.02 | S. cerevisiae deletion strains, locus YNL250W, strain rad50, stronger effect = lower value 0.976 | S. cerevisiae deletion strains, locus YNL271C, strain bni1, stronger effect = lower value 0.967 | S. cerevisiae deletion strains, locus YNL298W, strain CLA4, stronger effect = lower value 0.966 | S. cerevisiae deletion strains, locus YNL307C, strain MCK1, stronger effect = lower value 0.985 | S. cerevisiae deletion strains, locus YNL322C, strain KRE1 (second series), stronger effect = lower value 1 | S. cerevisiae deletion strains, locus YNL322C, strain KRE1, stronger effect = lower value 0.999 and 1.02 | S. cerevisiae deletion strains, locus YNR049C, strain mso1, stronger effect = lower value 1 | S. cerevisiae deletion strains, locus YNR052C, strain pop2, stronger effect = lower value 0.982 | S. cerevisiae deletion strains, locus YOL006C, strain TOP1, stronger effect = lower value 0.943 | S. cerevisiae deletion strains, locus YOL147C, strain pex11, stronger effect = lower value 0.976 | S. cerevisiae deletion strains, locus YOR001W, strain rrp6, stronger effect = lower value 0.989 | S. cerevisiae deletion strains, locus YOR061W, strain CKA2, stronger effect = lower value 0.991 | S. cerevisiae deletion strains, locus YOR069W, strain VPS5, stronger effect = lower value 0.995 | S. cerevisiae deletion strains, locus YOR070C, strain gyp1, stronger effect = lower value 1 | S. cerevisiae deletion strains, locus YOR080W, strain dia2, stronger effect = lower value 0.985 | S. cerevisiae deletion strains, locus YOR083W, strain WHI5 (second series), stronger effect = lower value 1.01 | S. cerevisiae deletion strains, locus YOR083W, strain WHI5, stronger effect = lower value 0.977 | S. cerevisiae deletion strains, locus YOR106W, strain vam3, stronger effect = lower value 1.02 | S. cerevisiae deletion strains, locus YOR136W, strain idh2, stronger effect = lower value 0.982 | S. cerevisiae deletion strains, locus YOR144C, strain elg1, stronger effect = lower value 0.976 | S. cerevisiae deletion strains, locus YOR184W, strain ser1, stronger effect = lower value 0.971 | S. cerevisiae deletion strains, locus YOR231W, strain MKK1, stronger effect = lower value 1.01 | S. cerevisiae deletion strains, locus YOR265W, strain rbl2, stronger effect = lower value 1 | S. cerevisiae deletion strains, locus YOR270C, strain vph1, stronger effect = lower value 1.06 | S. cerevisiae deletion strains, locus YOR290C, strain snf2, stronger effect = lower value 1 | S. cerevisiae deletion strains, locus YOR316C, strain cot1, stronger effect = lower value 0.974 | S. cerevisiae deletion strains, locus YPL051W, strain arl3, stronger effect = lower value 0.995 | S. cerevisiae deletion strains, locus YPL055C, strain LGE1, stronger effect = lower value 1.02 and 1.01 | S. cerevisiae deletion strains, locus YPL078C, strain atp4, stronger effect = lower value 1.01 | S. cerevisiae deletion strains, locus YPL106C, strain sse1, stronger effect = lower value 0.971 | S. cerevisiae deletion strains, locus YPL240C, strain hsp82, stronger effect = lower value 1 | S. cerevisiae deletion strains, locus YPL241C, strain CIN2, stronger effect = lower value 1 and 1.01 | S. cerevisiae deletion strains, locus YPL256C, strain CLN2, stronger effect = lower value 0.97 | S. cerevisiae deletion strains, locus YPR119W, strain clb2, stronger effect = lower value 0.968 | S. cerevisiae deletion strains, locus YPR141C, strain kar3, stronger effect = lower value 0.976 | S. cerevisiae deletion strains, locus YPR163C, strain tif3, stronger effect = lower value 0.971 | S. cerevisiae deletion strains, locus YPR167C, strain met16, stronger effect = lower value 0.974 | S. cerevisiae deletion strains, strain wtn01, stronger effect = lower value 0.969 | S. cerevisiae strains, strain wild type, stronger effect = lower value 1
